# Assay outcomes deposited in PubChem by National Center for Advancing Translational Sciences (NCATS).
# 12-LOX inh – Primary qHTS assay for inhibitors of human arachidonate 12S-lipoxygenase (ALOX12): Round 2 | AID 1671190, 2021 | Potency, µM (doses to about 108 µM), actives largely listed as inhibitors | 580,000 tested, 1.1% active | purified 12hLO, xylenol orange hydroperoxide absorbance
#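 Purified human 12hLO at 150 nM in 25 mM Hepes, 0.01% Triton X-100, pH 7.0, preincubated 15 min at room temperature with compound. Reaction started with 40 uM arachidonic acid, 30 min at room temperature. Hydroperoxide measured by Fe-xylenol orange, 573/405 nm absorbance ratio.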
# Anesthetic bind – qHTS Assay for Identification of Novel General Anesthetics. Ferritin light chain (Equus caballus), P02791. apoferritin/1-aminoanthracene competitive binding, fluorescence. Potency, µM (top dose mostly 77.5 µM), actives largely listed as inhibitors. 350,000 tested, 0.074% active; also: nearly all actives have a fitted effect of over 20% in size
# Target sequence (P02791 2-175 limits assumed): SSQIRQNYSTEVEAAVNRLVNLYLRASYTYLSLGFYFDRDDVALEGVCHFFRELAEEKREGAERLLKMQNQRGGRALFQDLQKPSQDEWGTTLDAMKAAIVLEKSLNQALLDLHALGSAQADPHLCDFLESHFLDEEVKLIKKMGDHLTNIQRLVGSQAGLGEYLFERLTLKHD
#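 Read-out: endpoint 1-AMA fluorescence, excitation 380 nm and emission 535 nm, after compounds sit 10 min at room temperature with 10 uM horse-spleen apoferritin in 50% saturated 1-AMA/PBS. Values come from four-parameter Hill fits.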
# TrxR1 substrate – qHTS Assay for Substrates of Mammalian Selenoprotein Thioredoxin Reductase 1 (TrxR1): qHTS; purified TrxR1 substrate turnover, NADPH consumption readout; AID 588456, 2011; Potency, µM (titrated, usually from 114 µM); 390,000 tested, 0.01% active; also: nearly all actives have a fitted effect of over 50% in size
#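 Rat TrxR1, dispensed at 90 nM, was prereduced with 400 uM NADPH (final) for 5 min at ~22 deg C, then incubated with compound 15 min before 400 uM selenite. A first-read NADPH fluorescence drop versus no-compound background flagged substrates.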
# GRP78 ERSR act – qHTS for Inducers of the Endoplasmic Reticulum Stress Response (ERSR) in Human Glioma: qHTS | AID 602332, 2012 | U87-MG GRP78 promoter luciferase reporter, 16 h | 420,000 tested, 0.02% active | Potency, µM, most hits filed as activators; also: series mostly up to about 76 µM; nearly all actives have a fitted effect of over 35% in size
#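 Stably transfected U87-MG glioma cells carrying a GRP78-based luciferase sensor; 16 h compound incubation. Luminescence end-point read 10 min after Bright-Glo addition at room temperature.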
# IDH1 R132H inh – qHTS for Inhibitors of mutant isocitrate dehydrogenase 1 (IDH1): qHTS. Isocitrate dehydrogenase [NADP] cytoplasmic (Homo sapiens), O75874. IDH1-R132H enzyme, NADPH consumption, diaphorase/resazurin fluorescence. Potency, µM (top dose mostly 76.6 µM), most hits filed as inhibitors. 390,000 tested, 0.093% active. AID 602179, 2012; also: nearly all actives have a fitted effect of over 65% in size
# Target sequence (O75874 whole entry R132H, stated change not applied): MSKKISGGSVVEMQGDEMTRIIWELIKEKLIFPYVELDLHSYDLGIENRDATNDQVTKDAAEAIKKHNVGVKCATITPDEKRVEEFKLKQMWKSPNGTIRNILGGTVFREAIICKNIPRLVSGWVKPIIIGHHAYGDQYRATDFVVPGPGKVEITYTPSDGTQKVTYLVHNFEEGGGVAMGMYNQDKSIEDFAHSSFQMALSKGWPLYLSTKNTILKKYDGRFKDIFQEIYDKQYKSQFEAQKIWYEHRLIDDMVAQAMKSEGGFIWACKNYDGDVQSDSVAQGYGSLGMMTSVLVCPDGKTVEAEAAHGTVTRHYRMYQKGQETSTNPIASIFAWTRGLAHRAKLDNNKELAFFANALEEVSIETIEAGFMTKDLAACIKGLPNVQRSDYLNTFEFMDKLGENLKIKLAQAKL
#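 IDH1-R132H (0.5 ug/mL) preincubated 30 min with compound, then NADPH (0.016 mM) and alpha-KG (2 mM) added; 80 min at RT, pH 7.5. Remaining NADPH coupled via diaphorase/resazurin to fluorescence (540/590 nm); concentration-response curves normalized to no-enzyme control.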
# rTrxR1 inhibitor – qHTS Assay for Inhibitors of Mammalian Selenoprotein Thioredoxin Reductase 1 (TrxR1): qHTS; recombinant rTrxR1, NADPH fluorescence consumption, selenite substrate; Thioredoxin reductase 1, cytoplasmic (Rattus norvegicus), O89049; Potency, µM (titrated, usually from 114 µM), most hits filed as inhibitors; 390,000 tested, 1% active; also: nearly all actives have a fitted effect of over 65% in size
#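 Rat TrxR1 (90 nM in the dispensed reagent) was pre-reduced with 400 uM NADPH for 5 min at room temperature, then incubated with compound for 15 min. After 400 uM selenite was added, NADPH fluorescence (Ex 340/Em 450 nm) was followed for 8 min.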
# A number is an active result; . = inactive; ? = inconclusive; / = not tested or not shown; ! = not confirmed by another sample; [ ] = another dose, or the depositor's remark. An excerpt weighted towards active compounds, which were near 1.7% of everything screened. Calls follow the shape of the dose curve; as a rule, active = well fitted curve in the direction sought with a large enough effect; inconclusive = small, poorly fitted or top-dose-only effect, or another doubt; inactive = no such curve, though single readings can be large; an effect the other way counts as inactive or inconclusive.
SMILES,12-LOX inh,Anesthetic bind,TrxR1 substrate,GRP78 ERSR act,IDH1 R132H inh,rTrxR1 inhibitor
O=C1NC(=O)/C(=C/c2ccc(-c3cc(C(=O)O)ccc3Cl)o2)S1,?,.,.,.,.,.
O=C(O)CCSc1ccc([N+](=O)[O-])cc1[N+](=O)[O-],.,.,.,.,.,70.8µM
NS(=O)(=O)c1cccc(NC(=S)NC(=O)C23CC4CC(CC(C4)C2)C3)c1,31.6µM,?,.,.,.,39.8µM
O=C(NC1CCN(c2cc(-c3ccc(Cl)cc3)[nH]n2)C1)c1ccc(F)cc1F (centres undefined),.,/,/,/,/,/
O=[N+]([O-])c1cc(S(=O)(=O)C(F)(F)F)ccc1Sc1nc2ccccc2[nH]1,.,?,.,.,.,8.9µM
CC(=O)Oc1ccc(C(=O)[C@H]2[C@H]3C(=O)N(c4ccccc4)C(=O)[C@H]3[C@@H]3C=CC=NN32)cc1,?,.,.,.,?,11µM
CCCc1nnc(NC(=O)c2nc(S(=O)(=O)Cc3cccc(C)c3)ncc2Cl)s1,.,.,.,.,.,?
CCc1nc(-c2c3n(c(=O)n(Cc4ccc(OC)c(F)c4)c2=O)CCCC3)no1,.,/,/,/,/,/
O=C(O)c1cccc(N/N=C/c2cccc3ccccc23)c1,?,.,.,.,.,.
Cc1cc(O)c(C(C[N+](=O)[O-])c2ccc(Cl)cc2)c(=O)o1 (centres undefined),?,.,.,.,.,.
COc1ccc(S(=O)(=O)CCC(=O)NCc2ccc(C)o2)cc1,.,.,.,.,.,20µM
Cc1cc(C)c2nc(SCC(=O)NCCC3=CCCCC3)cc(C)c2c1,15.8µM,.,.,.,.,.
COC(=O)c1cc(-c2ccco2)nc2c(Cl)cccc12,22.4µM,/,/,/,/,/
C=C(C)C1(O)OC(=O)C=C1OC (centres undefined),.,.,.,.,.,14µM
CCCCSc1nc(NCc2ccco2)c2c3c(sc2n1)COC(C)(C)C3,.,?,.,.,.,.
O=S(=O)(c1ccc(-c2csc(Nc3cccc4ccccc34)n2)cc1)N1CCCCC1,16µM,/,/,/,/,/
O=C(CCC(=O)N1CCN(c2ccc(F)cc2)CC1)c1ccc(F)cc1,.,.,.,.,.,.
Cc1cc(C)nc(SCc2cc(=O)c(OC(=O)c3ccc(S(=O)(=O)N4CCCC4)cc3)co2)n1,.,.,.,.,.,16µM
CC(C)CC(=O)N1CCC2(CC1)N(C)C(=O)CS2(=O)=O,.,/,/,/,/,/
CC[C@@]1(c2ccccc2)C(=O)N(C(=O)OC)N1C(=O)OC,.,.,.,.,.,1.3µM
COc1cc(CN2CCN(S(=O)(=O)c3ccc(NC(C)=O)cc3)CC2)cc(OC)c1O,/,.,.,.,.,13µM
CCOC(=O)C(=NC1CCS(=O)(=O)C1)NNc1cc(Cl)ccc1Cl (centres undefined),?,.,.,.,.,.
CCCCCOc1ccc(C(N)C(=O)OCC)cc1 (centres undefined),20µM,/,/,/,/,/
Cc1ccc(NC(=O)CSc2nncn2C)c(C)c1,.,.,.,.,.,.
Cc1sc(/N=C/c2ccc(Br)cc2)c(C#N)c1C,17.8µM,/,/,/,/,/
SMILES,12-LOX inh,Anesthetic bind,TrxR1 substrate,GRP78 ERSR act,IDH1 R132H inh,rTrxR1 inhibitor
CN(C)CCOc1ccccc1-c1ccc(C#N)cc1,.,/,/,/,/,/
COCCNc1ncnc2ccc(-c3ccccc3C)cc12,28.2µM,/,/,.,/,/
Cc1cc(C)cc(C(=O)NC(=S)Nc2ccc(-c3cc4ccccc4oc3=O)cc2)c1,10µM,.,.,.,.,.
FC(F)(F)c1nnc2ccc(Sc3nnc(Cc4ccccc4)n3-c3ccccc3)nn12,.,/,/,/,/,/
CCOc1ccc(CSCCNC(=S)Nc2ccccc2)cc1,45µM,.,.,.,.,.
Cc1cccc(NC(=O)/C(=C\c2ccco2)NC(=O)c2cccs2)c1,?,.,.,.,.,39.8µM
COc1cc(N2C(=O)C=CC2=O)c(OC)cc1Cl,16µM,.,.,.,.,3.2µM
COC(=O)c1ccccc1SC1CC(=O)N(c2ccccc2)C1=O (centres undefined),.,.,.,.,.,?
O=C(Nc1ccc2ccccc2c1)c1nc(S(=O)(=O)Cc2ccccc2F)ncc1Cl,/,/,.,.,/,10µM
CC1CCC(Nc2ccc3cc(S(=O)(=O)N4CCCC4)ccc3n2)CC1 (centres undefined),8.91µM,/,/,/,/,/
C[n+]1c(-c2ccccc2)cc2c(=Cc3ccccc3)c3ccccc3n21,?,/,.[11.4 µM],.,.,.[11.4 µM]
CS(=O)(=O)c1ncc(Cl)c(C(=O)Nc2ccc(N3CCOCC3)cc2)n1,/,.,.,.,.,10µM
Cc1c2cc(O)c(=O)cc-2oc2cc(O)c(O)cc12,5.62µM,.,.,.,.,.
Cc1ccc(N(C(C)C(=O)N2CCCCC2)S(C)(=O)=O)cc1 (centres undefined),.,/,/,/,/,/
O=C(Nc1ccccc1)c1ccccc1NC(=O)c1ccccc1[N+](=O)[O-],.,/,.,.,.,.
CNC(=O)C1(N2CCC[C@H]2C(=O)NCc2ccccn2)CCCCC1,.,/,/,/,/,/
COc1cc(CNc2ccc(N3CCCC3)cc2)ccc1OCc1ccccc1,?,.,.,.,.,?
CCSc1nnc2n(C)c(=O)c3c(n12)-c1ccccc1CC31CCCCC1,.,/,/,/,/,/
CCN1C(=O)[C@H]2[C@@H](c3ccc(-c4ccc(Cl)c(Cl)c4)c(OC)c3)N[C@@](C)(C(=O)OC)[C@H]2C1=O,?,/,.,.,.,.
O=C(O)C(c1c[nH]c2cc(F)ccc12)N1CCN(Cc2cccc3ccccc23)CC1 (centres undefined),40µM,/,/,/,/,/
Cc1c(CC(=O)N2CCN(C(=O)C3COc4ccccc4O3)CC2)c(=O)oc2cc(O)c(Cl)cc12 (centres undefined),.,.,.,.,.,32µM
COc1ccc(S(=O)(=O)N2CCN(Cc3cc(OC)c(OC)c(OC)c3)CC2)cc1,0.71µM,.,.,.,.,.
COc1ccc(N(C(=O)c2ccco2)C(C(=O)NC2CCCCC2)c2cccs2)cc1OC (centres undefined),?,.,.,.,.,.
Cc1ccccc1-c1ccc(CN2CCc3nnc(C(NS(C)(=O)=O)C(C)C)n3CC2)cc1 (centres undefined),.,/,/,.,/,/
COc1ccc(C(c2c(O)cc(C)n(Cc3ccco3)c2=O)N2CCN(c3ccccc3)CC2)cc1 (centres undefined),?,.,.,.,.,16µM
Cc1cccc(-c2n[nH]c(=S)n2/N=C/C=C/c2ccco2)c1,25µM,.,.,.,.,?
c1cnc(N2CCN(Cc3ccc4c(c3)OCO4)CC2)nc1,22µM!,.,.,.,.,.
COc1ccc(Nc2oc(COc3ccccc3OC)nc2C#N)cc1,.,.,.,.,.,44.7µM
